Test results taken from PubChem BioAssay (EPA / NIEHS).
Activity calls are given as the source filed them. Rule for the calls: active = hit-call score of the fitted dose curve at least 0.9, where 1 is the maximum; inactive = score below 0.9.

Legend:
[1] = ATG_M_32_CIS: Attagene CIS-FACTORIAL HepG2 Assay for M32 Transcription Factor (Internal Marker) (AID 2282949); details: HepG2 Attagene cis-factorial M32 reporter, mRNA; actives raise or lower the signal;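 note: background control marker of the multiplexed CIS panel rather than a real target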
In short: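 Using DMSO as baseline, bidirectional curve fits were applied to reporter mRNA signals. These came from transiently transfected HepG2 cells exposed for 24 h, with RNA analysed by RT-PCR, FAM primer extension, HpaI digestion and CE.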

[2] = ATG_M_06_CIS: Attagene CIS-FACTORIAL HepG2 Assay for M06 Transcription Factor (Internal Marker) (AID 2282950); details: HepG2 Attagene CIS-FACTORIAL M06 internal marker reporter; actives raise or lower the signal
In short: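 Fluorescence-labelled RT-PCR products from cis-promoter reporter units, cut with HpaI and resolved by capillary electrophoresis, give the signal. Cells are human HepG2, dosed for 24 h. Serves as background control, fitted relative to DMSO.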

[3] = target: Hypoxia-inducible factor 1-alpha (Homo sapiens) (UniProt Q16665); assay: ATG_HIF1a_CIS: Attagene CIS-FACTORIAL HepG2 Assay for human Hypoxia Inducible Factor 1 (HIF1A) (AID 2282951); details: HepG2 Attagene cis-factorial HIF1a reporter transcription; actives raise or lower the signal
In short: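 Measures endogenous transcription-factor activity through cis-regulated reporter mRNA in HepG2. Cells dosed 24 h; transcripts quantified by RT-PCR with 6-FAM-labelled products separated by capillary electrophoresis; DMSO serves as negative control.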

[4] = target: Hepatocyte nuclear factor 6 (Homo sapiens) (UniProt Q9UBC0); assay: ATG_HNF6_CIS: Attagene CIS-FACTORIAL HepG2 Assay for human Hepatocyte Nuclear Factor 6 (HNF6) (AID 2282952); details: HepG2 Attagene cis-factorial HNF6 reporter transcription; actives raise or lower the signal
In short: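 Endogenous transcription factor activity in human HepG2 liver cells was captured through cis-regulated reporter constructs. After 24 h treatment, reporter mRNA was measured by RT-PCR with capillary electrophoresis, and activity was fitted in both directions relative to DMSO.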

[5] = target: Heat shock factor protein 1 (Homo sapiens) (UniProt Q00613); assay: ATG_HSE_CIS: Attagene CIS-FACTORIAL HepG2 Assay for human Heat Shock Transcription Factor 1 (HSE) (AID 2282953); details: HepG2 HSE cis-reporter, Attagene RNA transcription; actives raise or lower the signal
In short: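 After a 24 h incubation with test chemical, transfected HepG2 cells were harvested for RNA; reporter transcripts were measured by RT-PCR and capillary electrophoresis. Values reflect gain or loss of signal relative to DMSO.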

[6] = ATG_MRE_CIS: Attagene CIS-FACTORIAL HepG2 Assay for human Metal Responsive Element (MRE) (AID 2282954); details: HepG2 MRE cis-reporter transcription, Attagene multiplex; actives raise or lower the signal
In short: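 Multiplexed cis-reporter assay in human HepG2 liver cells, 24 h incubation with test chemical. Reporter transcripts measured by RT-PCR and capillary electrophoresis; values from bidirectional curve fitting versus DMSO.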

[7] = ATG_PBREM_CIS: Attagene CIS-FACTORIAL HepG2 Assay for human Phenobarbital-responsive Enhancer Module (PBREM) (AID 2282955); details: HepG2 PBREM cis-reporter, Attagene multiplexed transcription; actives raise or lower the signal
In short: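 Fluorescence of labelled reporter cDNA fragments, resolved by capillary electrophoresis, gives mRNA induction in transfected HepG2 cells treated for 24 h; DMSO serves as negative control and baseline.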

[8] = target: Paired box protein Pax-6 (Homo sapiens) (UniProt P26367); assay: ATG_Pax6_CIS: Attagene CIS-FACTORIAL HepG2 Assay for human Paired Box 6 (PAX6) (AID 2282956); details: HepG2 CIS-FACTORIAL PAX6 reporter transcription, RNA readout; actives raise or lower the signal
In short: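 DMSO-referenced bidirectional fits of reporter mRNA fluorescence; HepG2 with transient cis-promoter MRTUs, 24 h post-dose, RT-PCR plus capillary electrophoresis detection.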

[9] = ATG_PPRE_CIS: Attagene CIS-FACTORIAL HepG2 Assay for human Peroxisome Proliferator-activated Response Element (PPRE) (AID 2282958); details: HepG2 PPRE cis-element reporter, Attagene transcription factor profiling; actives raise or lower the signal
In short: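 Cells are first transfected transiently with the multiplexed reporter library, then dosed for 24 h. Total RNA is reverse-transcribed, amplified, fluorescently end-labeled and HpaI-cut before capillary electrophoresis; activity is fitted bidirectionally against DMSO controls.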

[10] = ATG_RORE_CIS: Attagene CIS-FACTORIAL HepG2 Assay for human RAR-related Orphan Receptor Element (RORE) (AID 2282959); details: HepG2 Attagene cis-factorial RORE reporter, mRNA; actives raise or lower the signal
In short: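 Cells were HepG2 carrying transfected cis-regulated reporter constructs, dosed for 24 hours. Total RNA was reverse-transcribed and reporter cDNA amplified, fluorescently labeled and sized by capillary electrophoresis. Activity was fitted bidirectionally relative to DMSO.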

[11] = ATG_Sox_CIS: Attagene CIS-FACTORIAL HepG2 Assay for human SRY-box transcription factor (SOX) (AID 2282960); details: HepG2 Attagene cis-factorial SOX reporter, mRNA; actives raise or lower the signal
In short: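 Transient MRTU transfection of HepG2; 24 h compound incubation; TriZol RNA, oligo(dT) RT, PCR, 6-FAM primer extension, HpaI cut, CE. Bidirectional fit, DMSO = baseline.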

[12] = target: Transcription factor Sp1 (Homo sapiens) (UniProt P08047); assay: ATG_Sp1_CIS: Attagene CIS-FACTORIAL HepG2 Assay for human Specificity Protein 1 (Sp1) (AID 2282961); details: HepG2 Sp1 cis-reporter transcription, actives raise or lower the signal
In short: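 Endogenous Sp1 activity was gauged in human liver HepG2 cells bearing transfected reporter units under a cis-regulating promoter. After 24 h dosing, reporter mRNA was quantified by RT-PCR with capillary electrophoresis, and activity fitted bidirectionally versus DMSO.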

[13] = ATG_SREBP_CIS: Attagene CIS-FACTORIAL HepG2 Assay for human Sterol Regulatory Element Binding (SREBP) (AID 2282962); details: HepG2 Attagene cis-factorial SREBP reporter, mRNA; actives raise or lower the signal
In short: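 In this cis-format assay, HepG2 liver cells express reporters controlled by promoter elements responsive to native transcription factors. Exposure lasts 24 h; reporter mRNA fluorescence from capillary electrophoresis gives the signal, fitted bidirectionally against DMSO.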

[14] = target: Signal transducer and activator of transcription 3 (Homo sapiens) (UniProt P40763); assay: ATG_STAT3_CIS: Attagene CIS-FACTORIAL HepG2 Assay for human Signal Transducer and Activator of Transcription 3 (STAT3) (AID 2282963); details: HepG2, Attagene cis-factorial STAT3 reporter transcription; actives raise or lower the signal
In short: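 Cis-factorial format: endogenous transcription factors in HepG2 drive transfected reporter units. After 24 h treatment, reporter RNA was reverse-transcribed, amplified, FAM-labelled and HpaI-digested before CE analysis; activity scored in both directions against DMSO.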

[15] = ATG_TA_CIS: Attagene CIS-FACTORIAL HepG2 Assay for human TA Basal Promoter (AID 2282964); details: HepG2 Attagene CIS-factorial TA basal promoter reporter; actives raise or lower the signal
In short: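 Multiplexed mRNA reporter assay, HepG2, 24 h. Reporter cDNA amplified, 6-FAM primer-extended, HpaI-cut, CE-sized; DMSO = negative control and baseline.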

[16] = ATG_TCF_b_cat_CIS: Attagene CIS-FACTORIAL HepG2 Assay for human T-Cell-Factor with beta-catenin (TCF/b-cat) (AID 2282965); details: HepG2 TCF/beta-catenin cis-reporter transcription, actives raise or lower the signal
In short: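 Endogenous TCF/LEF activity read as reporter transcript level via RT-PCR and capillary electrophoresis fluorescence in transfected HepG2, 24 h exposure; gain or loss of signal fitted against DMSO controls.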

[17] = ATG_TAL_CIS: Attagene CIS-FACTORIAL HepG2 Assay for human TAL Basal Promoter (AID 2282966); details: HepG2 Attagene cis-factorial TAL promoter reporter; actives raise or lower the signal;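 note: background control endpoint measuring basal TAL promoter reporter mRNA not a specific factor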
In short: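 Endogenous transcription-factor activity is sensed in HepG2 cells through transfected cis-promoter reporter constructs. After 24 h dosing, reporter transcripts are quantified by RT-PCR and capillary electrophoresis. Gain or loss of signal is fitted relative to DMSO.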

[18] = ATG_TGFb_CIS: Attagene CIS-FACTORIAL HepG2 Assay for human Transforming Growth Factor (TGF) (AID 2282967); details: HepG2 Attagene CIS TGFb reporter, mRNA transcription; actives raise or lower the signal
In short: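 Transcript-level reporter readout: HepG2 transfectants, 24 h exposure, RNA to cDNA, reporter-specific PCR, fluorescent primer extension, capillary sizing against ROX standards. Gain- or loss-of-signal relative to DMSO.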

[19] = ATG_VDRE_CIS: Attagene CIS-FACTORIAL HepG2 Assay for human Vitamin D Receptor Element (VDRE) (AID 2282968); details: HepG2 VDRE cis-reporter transcription, actives raise or lower the signal
In short: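 Measures endogenous factor activity through cis-element-driven reporter transcripts in transiently transfected HepG2. Cells are treated 24 h; reporter mRNA is quantified by RT-PCR and capillary electrophoresis; fitting is bidirectional.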

[20] = ATG_PXRE_CIS: Attagene CIS-FACTORIAL HepG2 Assay for human Pregnane X Receptor Element (PXRE) (AID 2282957); details: HepG2 Attagene CIS-FACTORIAL PXRE reporter, mRNA; actives raise or lower the signal
In short: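 Endogenous transcription factor activity in HepG2 was gauged through induction of reporter mRNA driven by a cis-regulating promoter element, sampled 24 h post-treatment. Activity was fitted in both directions against DMSO negative control.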

Chain of Transcription factor Sp1 (Homo sapiens) (P08047 whole entry, looked up): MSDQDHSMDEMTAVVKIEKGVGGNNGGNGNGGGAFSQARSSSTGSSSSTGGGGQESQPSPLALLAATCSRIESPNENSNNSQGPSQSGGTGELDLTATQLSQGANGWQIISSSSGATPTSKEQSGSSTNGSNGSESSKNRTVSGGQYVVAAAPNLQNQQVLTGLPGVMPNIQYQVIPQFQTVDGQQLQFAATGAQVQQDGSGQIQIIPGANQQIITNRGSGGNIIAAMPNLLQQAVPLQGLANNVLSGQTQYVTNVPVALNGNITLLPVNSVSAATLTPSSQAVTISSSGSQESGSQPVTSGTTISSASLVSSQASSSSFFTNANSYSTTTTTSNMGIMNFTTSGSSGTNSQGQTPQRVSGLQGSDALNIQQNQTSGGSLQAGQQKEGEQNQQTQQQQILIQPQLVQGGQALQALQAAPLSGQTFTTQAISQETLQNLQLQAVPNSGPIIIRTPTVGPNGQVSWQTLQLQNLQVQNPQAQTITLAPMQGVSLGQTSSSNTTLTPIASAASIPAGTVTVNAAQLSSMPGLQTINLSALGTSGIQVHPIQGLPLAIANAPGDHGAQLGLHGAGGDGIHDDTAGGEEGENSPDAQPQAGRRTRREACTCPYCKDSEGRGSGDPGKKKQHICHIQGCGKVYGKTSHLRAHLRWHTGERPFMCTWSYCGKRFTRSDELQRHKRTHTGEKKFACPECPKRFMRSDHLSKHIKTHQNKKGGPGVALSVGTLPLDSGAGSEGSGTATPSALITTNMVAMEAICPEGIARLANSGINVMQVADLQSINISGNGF
Chain of Hepatocyte nuclear factor 6 (Homo sapiens) (Q9UBC0 whole entry, looked up): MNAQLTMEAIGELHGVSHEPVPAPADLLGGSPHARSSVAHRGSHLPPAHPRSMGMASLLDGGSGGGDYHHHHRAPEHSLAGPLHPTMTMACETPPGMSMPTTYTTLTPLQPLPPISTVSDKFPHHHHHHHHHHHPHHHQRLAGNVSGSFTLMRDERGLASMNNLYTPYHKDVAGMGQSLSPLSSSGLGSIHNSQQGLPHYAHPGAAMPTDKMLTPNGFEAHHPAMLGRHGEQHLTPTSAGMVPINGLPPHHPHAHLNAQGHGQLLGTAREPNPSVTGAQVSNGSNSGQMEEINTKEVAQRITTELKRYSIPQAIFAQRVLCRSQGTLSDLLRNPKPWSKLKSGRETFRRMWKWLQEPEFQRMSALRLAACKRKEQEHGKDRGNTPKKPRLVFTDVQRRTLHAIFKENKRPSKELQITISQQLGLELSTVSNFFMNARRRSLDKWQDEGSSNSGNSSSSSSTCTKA
Chain of Paired box protein Pax-6 (Homo sapiens) (P26367 whole entry, looked up): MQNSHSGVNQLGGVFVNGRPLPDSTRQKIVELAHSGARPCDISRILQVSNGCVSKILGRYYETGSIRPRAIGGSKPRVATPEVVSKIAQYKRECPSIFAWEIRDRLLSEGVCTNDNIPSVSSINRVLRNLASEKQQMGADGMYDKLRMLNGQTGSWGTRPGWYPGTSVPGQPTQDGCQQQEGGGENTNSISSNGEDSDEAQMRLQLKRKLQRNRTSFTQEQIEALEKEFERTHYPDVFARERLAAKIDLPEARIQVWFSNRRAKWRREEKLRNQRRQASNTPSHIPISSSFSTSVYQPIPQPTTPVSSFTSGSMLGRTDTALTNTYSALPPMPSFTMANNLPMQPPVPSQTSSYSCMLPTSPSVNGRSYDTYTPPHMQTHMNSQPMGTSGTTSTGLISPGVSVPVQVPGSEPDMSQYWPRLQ
Chain of Heat shock factor protein 1 (Homo sapiens) (Q00613 whole entry, looked up): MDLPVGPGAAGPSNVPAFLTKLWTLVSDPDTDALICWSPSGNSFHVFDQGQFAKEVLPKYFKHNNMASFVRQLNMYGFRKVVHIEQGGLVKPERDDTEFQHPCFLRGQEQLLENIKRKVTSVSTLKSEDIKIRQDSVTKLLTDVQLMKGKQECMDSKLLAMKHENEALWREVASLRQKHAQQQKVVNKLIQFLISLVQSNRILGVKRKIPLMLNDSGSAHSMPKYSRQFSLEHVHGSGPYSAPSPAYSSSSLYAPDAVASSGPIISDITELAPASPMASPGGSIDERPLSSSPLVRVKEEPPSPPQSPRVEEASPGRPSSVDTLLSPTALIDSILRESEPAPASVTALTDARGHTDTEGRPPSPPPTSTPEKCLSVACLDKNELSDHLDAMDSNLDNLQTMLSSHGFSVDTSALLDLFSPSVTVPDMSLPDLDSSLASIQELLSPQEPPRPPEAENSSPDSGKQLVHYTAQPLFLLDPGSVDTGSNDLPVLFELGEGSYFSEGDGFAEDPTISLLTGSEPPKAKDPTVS
Chain of Signal transducer and activator of transcription 3 (Homo sapiens) (P40763 whole entry, looked up): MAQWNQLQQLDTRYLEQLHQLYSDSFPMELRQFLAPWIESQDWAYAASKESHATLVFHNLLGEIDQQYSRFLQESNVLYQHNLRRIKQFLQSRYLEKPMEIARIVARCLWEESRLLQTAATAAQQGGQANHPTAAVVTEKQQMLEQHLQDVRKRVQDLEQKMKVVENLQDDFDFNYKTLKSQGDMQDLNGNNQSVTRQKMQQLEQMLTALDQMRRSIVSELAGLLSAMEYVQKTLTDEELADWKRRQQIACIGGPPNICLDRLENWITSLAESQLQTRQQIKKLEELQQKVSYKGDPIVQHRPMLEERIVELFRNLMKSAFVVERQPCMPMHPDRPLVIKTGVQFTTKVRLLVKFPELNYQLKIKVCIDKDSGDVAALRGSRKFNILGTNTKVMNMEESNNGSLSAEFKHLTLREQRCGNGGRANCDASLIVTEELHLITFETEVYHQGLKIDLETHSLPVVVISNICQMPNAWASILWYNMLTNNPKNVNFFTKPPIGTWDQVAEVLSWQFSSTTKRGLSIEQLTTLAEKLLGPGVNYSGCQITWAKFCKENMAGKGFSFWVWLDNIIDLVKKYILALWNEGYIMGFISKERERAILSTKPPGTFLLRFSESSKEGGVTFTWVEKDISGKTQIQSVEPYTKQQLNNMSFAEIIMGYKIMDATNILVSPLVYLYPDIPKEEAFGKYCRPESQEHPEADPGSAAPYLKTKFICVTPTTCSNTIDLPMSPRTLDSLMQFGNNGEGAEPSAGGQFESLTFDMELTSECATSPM
Chain of Hypoxia-inducible factor 1-alpha (Homo sapiens) (Q16665 whole entry, looked up): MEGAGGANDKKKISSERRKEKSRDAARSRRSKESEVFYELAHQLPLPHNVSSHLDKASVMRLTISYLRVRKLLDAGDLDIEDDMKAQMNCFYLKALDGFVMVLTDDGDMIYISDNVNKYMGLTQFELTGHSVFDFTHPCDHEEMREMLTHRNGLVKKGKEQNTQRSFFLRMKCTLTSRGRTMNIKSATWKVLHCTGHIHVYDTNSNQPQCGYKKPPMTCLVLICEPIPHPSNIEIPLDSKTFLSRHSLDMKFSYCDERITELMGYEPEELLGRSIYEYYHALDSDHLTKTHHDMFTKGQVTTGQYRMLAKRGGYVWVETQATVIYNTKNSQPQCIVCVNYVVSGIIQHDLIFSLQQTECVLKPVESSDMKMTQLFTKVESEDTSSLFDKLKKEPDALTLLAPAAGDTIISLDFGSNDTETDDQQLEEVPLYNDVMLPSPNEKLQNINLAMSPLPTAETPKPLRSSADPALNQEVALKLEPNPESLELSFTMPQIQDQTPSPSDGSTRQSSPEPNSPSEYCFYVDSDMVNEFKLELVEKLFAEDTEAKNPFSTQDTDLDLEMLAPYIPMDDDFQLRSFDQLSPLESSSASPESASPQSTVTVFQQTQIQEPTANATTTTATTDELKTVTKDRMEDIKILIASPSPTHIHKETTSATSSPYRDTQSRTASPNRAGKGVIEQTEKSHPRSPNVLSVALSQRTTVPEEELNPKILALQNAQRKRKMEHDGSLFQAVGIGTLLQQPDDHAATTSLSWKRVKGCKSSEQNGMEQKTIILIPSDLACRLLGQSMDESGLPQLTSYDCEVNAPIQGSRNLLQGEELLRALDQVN

Brc1cc(Br)c(Oc2c(Br)cc(Br)c(Br)c2Br)cc1Br
outcome [1]: inactive | outcome [2]: inactive | outcome [3]: inactive | outcome [4]: inactive | outcome [5]: inactive | outcome [6]: inactive | outcome [7]: inactive | outcome [8]: inactive | outcome [9]: inactive | outcome [10]: inactive | outcome [11]: inactive | outcome [12]: inactive | outcome [13]: inactive | outcome [14]: inactive | outcome [15]: inactive | outcome [16]: inactive | outcome [17]: inactive | outcome [18]: inactive | outcome [19]: inactive

COC(=O)CC(C(C)=O)C(=O)OC (stereo not drawn)
outcome [1]: inactive | outcome [2]: inactive | outcome [3]: inactive | outcome [4]: inactive | outcome [5]: inactive | outcome [6]: inactive | outcome [7]: inactive | outcome [8]: inactive | outcome [20]: inactive | outcome [10]: inactive | outcome [12]: inactive | outcome [13]: inactive | outcome [14]: inactive | outcome [15]: inactive | outcome [16]: inactive | outcome [17]: inactive | outcome [18]: inactive | outcome [19]: inactive

O=S(=O)(c1ccc(OCc2ccccc2)cc1)c1ccccc1O
outcome [1]: inactive | outcome [2]: inactive | AC50 [3]: 33.4 µM (active) | AC50 [4]: 61.3 µM (active) | AC50 [5]: 44.2 µM (active) | AC50 [6]: 40.9 µM (active) | AC50 [7]: 24.1 µM (active) | AC50 [8]: 33.4 µM (active) | AC50 [20]: 7.94 µM (active) | outcome [10]: inactive | AC50 [12]: 30.6 µM (active) | AC50 [13]: 22.7 µM (active) | outcome [14]: inactive | outcome [15]: inactive | AC50 [16]: 54.4 µM (active) | outcome [17]: inactive | outcome [18]: inactive | AC50 [19]: 8.61 µM (active)

O=CC(F)(F)C(F)(F)C(F)(F)C(F)F
outcome [1]: inactive | outcome [2]: inactive | outcome [3]: inactive | outcome [4]: inactive | outcome [5]: inactive | outcome [6]: inactive | outcome [7]: inactive | outcome [8]: inactive | outcome [20]: inactive | outcome [11]: inactive | outcome [12]: inactive | outcome [14]: inactive | outcome [15]: inactive | outcome [16]: inactive | outcome [17]: inactive | outcome [18]: inactive | outcome [19]: inactive

O=CC(F)(F)C(F)(F)C(F)(F)F
outcome [1]: inactive | outcome [2]: inactive | outcome [3]: inactive | outcome [4]: inactive | outcome [5]: inactive | outcome [6]: inactive | outcome [7]: inactive | outcome [8]: inactive | outcome [9]: inactive | outcome [10]: inactive | outcome [11]: inactive | outcome [12]: inactive | outcome [14]: inactive | outcome [15]: inactive | outcome [16]: inactive | outcome [17]: inactive | outcome [18]: inactive | outcome [19]: inactive

C=CC(F)(F)C(F)(F)C(F)(F)C(F)(F)F
outcome [1]: inactive | outcome [2]: inactive | outcome [3]: inactive | outcome [4]: inactive | outcome [5]: inactive | outcome [6]: inactive | outcome [7]: inactive | outcome [8]: inactive | outcome [9]: inactive | outcome [10]: inactive | outcome [11]: inactive | outcome [12]: inactive | outcome [13]: inactive | outcome [14]: inactive | outcome [15]: inactive | outcome [16]: inactive | outcome [17]: inactive | outcome [18]: inactive | outcome [19]: inactive

Brc1ccc(Oc2ccc(Br)cc2Br)cc1
outcome [1]: inactive | outcome [2]: inactive | outcome [3]: inactive | outcome [4]: inactive | outcome [5]: inactive | outcome [6]: inactive | outcome [7]: inactive | outcome [8]: inactive | outcome [9]: inactive | outcome [12]: inactive | outcome [14]: inactive | outcome [15]: inactive | outcome [16]: inactive | outcome [18]: inactive | outcome [19]: inactive

CCCCCCCCCCCCCCCCCC[N+](C)(C)Cc1ccccc1
outcome [1]: inactive | outcome [2]: inactive | outcome [3]: inactive | AC50 [4]: 10.1 µM (active) | outcome [5]: inactive | AC50 [6]: 7.27 µM (active) | outcome [7]: inactive | outcome [20]: inactive | AC50 [9]: 79.8 µM (active) | outcome [10]: inactive | AC50 [11]: 12.4 µM (active) | outcome [12]: inactive | AC50 [13]: 13.2 µM (active) | AC50 [14]: 88.9 µM (active) | outcome [15]: inactive | outcome [16]: inactive | outcome [17]: inactive | outcome [18]: inactive | AC50 [19]: 50 µM (active)
